Screen size: about 5,500 compounds; about 2,000 (36%) were called active. Inconclusive results (about 18%) are left out. No stated cut-off is given here; in the data, active means normalized growth mostly below about 0.91 (no sharp cut-off); inconclusive means no clear call, values can overlap the other calls; inactive means mostly above about 0.92. The list shows a part of the results.
Experiment: chemical genetic growth profiling, strain panel (AID 1159580);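 further: tested at 20 µM; growth read once vehicle control cultures reached saturation at 30 °C; 1 = growth at the plate median or of vehicle wells; lower values mean less growth of the strain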
Conditions: S. cerevisiae deletion strains, growth OD

Measured: normalized growth

CCC(C)[C@H]1O[C@]2(CC[C@@H]1C)C[C@@H]1C[C@@H](C/C=C(\C)[C@@H](OC3C[C@H](OC)C(O[C@H]4C[C@H](OC)[C@@H](O)[C@H](C)O4)[C@H](C)O3)[C@@H](C)/C=C/C=C3\CO[C@@H]4[C@H](O)C(C)=C[C@@H](C(=O)O1)[C@]34O)O2 (stereo partly drawn)
inactive: locus YHR030C, strain SLT2, hits give low values 0.995 | locus YHR079C, strain IRE1, hits give low values 0.992 | locus YJL095W, strain BCK1, hits give low values 0.964 | locus YJR066W, strain TOR1, hits give low values 0.941 | locus YLR113W, strain HOG1, hits give low values 0.993 | locus YNL183C, strain NPR1, hits give low values 0.948 | locus YOR231W, strain MKK1, hits give low values 1 | locus YPL256C, strain CLN2, hits give low values 0.94

— PubChem BioAssay AID1159580 (chemical genetic matrix, 2015)
